Bioassay records from PubChem BioAssay.
Many of the other results were omitted from the sample, so hits are more common in it than they were.
mHTT-CaM PPI inh: inhibitors of human mutant huntingtin-calmodulin interaction; AlphaScreen His-mHTT/GST-CaM binding, luminescence; inhibition, % at 15 µM; actives 3.6% (n = 190,000); AID 1671202;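 further: 0% = both proteins with DMSO and 100% = one protein alone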
Target sequence (P42858 whole entry, looked up, stated change not applied): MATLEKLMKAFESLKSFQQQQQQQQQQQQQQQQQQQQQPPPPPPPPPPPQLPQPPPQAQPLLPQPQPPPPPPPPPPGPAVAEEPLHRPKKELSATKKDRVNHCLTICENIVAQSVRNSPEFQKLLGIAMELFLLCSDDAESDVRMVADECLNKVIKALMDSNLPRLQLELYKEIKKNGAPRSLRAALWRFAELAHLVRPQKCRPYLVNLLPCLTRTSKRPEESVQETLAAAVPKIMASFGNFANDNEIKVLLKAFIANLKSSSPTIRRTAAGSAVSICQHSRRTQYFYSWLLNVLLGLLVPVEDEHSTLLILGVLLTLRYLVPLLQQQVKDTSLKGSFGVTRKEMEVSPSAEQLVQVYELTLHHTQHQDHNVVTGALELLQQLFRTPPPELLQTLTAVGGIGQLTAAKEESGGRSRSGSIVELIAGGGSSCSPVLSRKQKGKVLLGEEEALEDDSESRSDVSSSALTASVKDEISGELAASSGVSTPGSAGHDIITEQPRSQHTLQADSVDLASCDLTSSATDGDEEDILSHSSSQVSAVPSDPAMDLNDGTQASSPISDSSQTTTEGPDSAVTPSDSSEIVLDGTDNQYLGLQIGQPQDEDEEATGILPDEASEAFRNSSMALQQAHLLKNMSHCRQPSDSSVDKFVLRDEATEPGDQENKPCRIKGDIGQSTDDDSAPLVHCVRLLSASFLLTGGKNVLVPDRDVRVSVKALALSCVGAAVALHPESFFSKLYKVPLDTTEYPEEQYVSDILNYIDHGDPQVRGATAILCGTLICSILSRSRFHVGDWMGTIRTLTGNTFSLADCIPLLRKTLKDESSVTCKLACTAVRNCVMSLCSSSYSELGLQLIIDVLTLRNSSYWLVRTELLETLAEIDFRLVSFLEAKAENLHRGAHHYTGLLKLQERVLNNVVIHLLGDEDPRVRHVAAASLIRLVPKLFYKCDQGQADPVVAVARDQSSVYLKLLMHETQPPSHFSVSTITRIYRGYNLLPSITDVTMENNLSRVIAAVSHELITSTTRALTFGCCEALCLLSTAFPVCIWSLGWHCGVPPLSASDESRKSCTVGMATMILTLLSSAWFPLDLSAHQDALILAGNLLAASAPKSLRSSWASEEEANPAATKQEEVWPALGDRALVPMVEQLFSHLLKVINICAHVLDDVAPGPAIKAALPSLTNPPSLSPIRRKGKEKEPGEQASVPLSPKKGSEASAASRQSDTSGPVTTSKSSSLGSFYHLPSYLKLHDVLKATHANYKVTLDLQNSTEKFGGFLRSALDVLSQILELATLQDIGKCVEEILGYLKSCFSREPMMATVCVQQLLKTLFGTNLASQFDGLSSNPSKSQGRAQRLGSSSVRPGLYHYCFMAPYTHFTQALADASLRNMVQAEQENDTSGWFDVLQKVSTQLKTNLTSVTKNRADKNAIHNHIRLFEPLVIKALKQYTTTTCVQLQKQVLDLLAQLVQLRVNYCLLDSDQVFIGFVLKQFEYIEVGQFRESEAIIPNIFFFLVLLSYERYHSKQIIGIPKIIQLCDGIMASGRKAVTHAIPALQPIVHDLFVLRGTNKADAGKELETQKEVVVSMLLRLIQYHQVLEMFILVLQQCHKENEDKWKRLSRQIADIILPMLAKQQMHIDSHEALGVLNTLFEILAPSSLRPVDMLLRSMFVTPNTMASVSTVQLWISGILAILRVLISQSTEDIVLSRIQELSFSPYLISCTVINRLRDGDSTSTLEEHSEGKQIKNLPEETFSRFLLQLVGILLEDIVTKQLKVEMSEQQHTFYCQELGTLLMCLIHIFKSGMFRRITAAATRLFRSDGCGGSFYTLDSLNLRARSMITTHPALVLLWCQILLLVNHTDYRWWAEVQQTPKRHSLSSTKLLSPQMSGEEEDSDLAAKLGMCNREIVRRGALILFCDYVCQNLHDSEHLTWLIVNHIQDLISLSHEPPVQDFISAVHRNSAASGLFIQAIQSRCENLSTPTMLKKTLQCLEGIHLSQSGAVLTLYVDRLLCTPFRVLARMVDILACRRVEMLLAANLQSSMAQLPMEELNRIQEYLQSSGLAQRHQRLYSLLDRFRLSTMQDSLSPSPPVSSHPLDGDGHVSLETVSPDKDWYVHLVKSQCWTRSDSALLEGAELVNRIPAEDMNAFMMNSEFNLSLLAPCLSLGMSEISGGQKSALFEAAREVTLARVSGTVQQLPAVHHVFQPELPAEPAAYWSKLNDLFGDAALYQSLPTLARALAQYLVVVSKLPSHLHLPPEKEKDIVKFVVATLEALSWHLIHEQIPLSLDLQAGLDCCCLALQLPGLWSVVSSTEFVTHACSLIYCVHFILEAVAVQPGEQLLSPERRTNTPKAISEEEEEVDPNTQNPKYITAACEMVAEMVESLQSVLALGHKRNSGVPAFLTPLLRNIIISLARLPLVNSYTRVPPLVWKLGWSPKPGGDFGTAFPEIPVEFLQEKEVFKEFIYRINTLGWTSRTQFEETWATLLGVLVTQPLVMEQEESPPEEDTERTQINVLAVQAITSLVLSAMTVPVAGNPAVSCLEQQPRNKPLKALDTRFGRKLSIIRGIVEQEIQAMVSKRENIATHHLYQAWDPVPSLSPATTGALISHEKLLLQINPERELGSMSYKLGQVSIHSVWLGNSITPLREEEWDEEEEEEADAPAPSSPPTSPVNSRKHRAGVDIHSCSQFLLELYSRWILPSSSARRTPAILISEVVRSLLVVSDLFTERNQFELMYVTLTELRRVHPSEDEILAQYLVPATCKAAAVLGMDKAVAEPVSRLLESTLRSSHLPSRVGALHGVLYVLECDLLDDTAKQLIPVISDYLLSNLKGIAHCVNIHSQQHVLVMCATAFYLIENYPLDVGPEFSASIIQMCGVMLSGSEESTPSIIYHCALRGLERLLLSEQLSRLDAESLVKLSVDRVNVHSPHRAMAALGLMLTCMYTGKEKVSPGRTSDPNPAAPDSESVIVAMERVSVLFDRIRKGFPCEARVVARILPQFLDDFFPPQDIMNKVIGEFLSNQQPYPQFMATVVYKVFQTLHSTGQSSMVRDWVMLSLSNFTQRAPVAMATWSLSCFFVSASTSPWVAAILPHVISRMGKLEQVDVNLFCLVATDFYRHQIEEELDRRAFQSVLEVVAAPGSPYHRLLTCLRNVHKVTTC
Pf apPOL block: Pf-apPOL DNA polymerase inhibition; Recombinant Pf-apPOL, molecular beacon fluorescence, 1.5 h; inhibition, % at 10 µM; actives 0.25% (n = 210,000); AID 1794808
Starred values were filed as active, the others as inactive; / = not tested or not shown. No stated cut-off is given here; in the data, active means inhibition above about 50%; inactive means the rest.

SMILES | mHTT-CaM PPI inh | Pf apPOL block
CCC(=O)N1c2ccccc2-c2nnc(SC)nc2OC1c1cccc(OC)c1OC (stereo not given) | 21 | -2
COC[C@@H]1CCCN1c1ccc2c(c1)O[C@@H](COCc1ccccc1)CN([C@H](C)c1ccccc1)S2(=O)=O | 1 | -7
CN(C)c1ccc(N2CCC(C(=O)NCCc3c[nH]c4ccccc34)CC2)nn1 | 96* | 2
COc1ccc2c(C)nc(NC3=NC(C)(C)CC(C)=N3)nc2c1 | 8 | 0
CCC(=O)N1CCC(COc2ccc(C(=O)NC(C)C)cc2)CC1 | 4 | -7
COc1ccccc1C1CC(c2ccc(Cl)cc2Cl)Nc2nc(N)nn21 (stereo not given) | 57* | -3
Cc1ccc(/C=C/C23NC(=O)CCN2c2ccccc2C3(C)C)cc1 (stereo not given) | 55* | -4
O=C(NC1(c2nc(-c3ccncc3)no2)CCCCC1)c1ccc(C(F)(F)F)cc1 | 15 | 3
CCOc1ccc(CNC(=O)CC2CCN(C(=O)c3ccc(C)cc3)CC2)cc1OC | 11 | 1
O=C1CCCC2=C1C(c1ccc(Br)cc1)n1nc(-c3ccco3)nc1N2 (stereo not given) | 84* | 1
COc1ccc(OC)c(NC(=O)c2c(NC(=O)c3ccccc3F)sc3c2CCCC3)c1 | -4 | -24
O=C(NCc1cccnc1)C1CCN(c2nccn3nc(-c4ccccc4)cc23)CC1 | 9 | 13
CC(=O)N1CCC2(CC1)N=C(c1ccc(F)cc1)CC(c1cc(Cl)ccc1O)N2 (stereo not given) | 3 | -4
CC1CCN(CC(O)COCC2CC3CCC2C3)CC1 (stereo not given) | 0 | 0
CC(=O)N1CCc2sc(C(=O)N3CCN(c4ccccc4F)CC3)cc2C1 | 33 | 2
CC(=O)Nc1nc2n(n1)C(c1ccccc1)C=C(c1ccccc1)N2 (stereo not given) | 13 | 15
Cc1ccc(Nc2nccc(C3CCCN(C(=O)C4CCC4)C3)n2)cc1 (stereo not given) | 47 | -4
CCN(C)c1ccc(/C=C2/C(=O)N(c3ccc(Cl)cc3)N=C2C)cc1 | 70* | 0
COc1ccc(Br)cc1C1=N/C(=C/c2cccc([N+](=O)[O-])c2)C(=O)O1 | 2 | -3
CCOc1cc(C2C=C(c3ccc(OC)cc3)Nc3nnnn32)ccc1OC(F)F (stereo not given) | 5 | 4
CCCC[C@H]1[C@@H]2C[C@H]([C@H]3CCCCN31)[C@H](OC(=O)Nc1ccc(C(F)(F)F)cc1)C2 | -15 | -8
Cc1ccc(C2C(CN3CCOCC3)=C(c3ccccc3)Oc3ccccc32)cc1 (stereo not given) | 25 | 0
COc1cc(O)c(C(CC(=O)N2CCCC2)c2ccc3c(c2)OCO3)c(OC)c1 (stereo not given) | 13 | 0
CCc1cc(-c2[nH]ncc2-c2ccccc2)c(O)cc1OC | 100* | -2
Cc1cccc(NC(=O)N2CCc3[nH]cnc3C2c2ccncc2)c1 (stereo not given) | -6 | -1
SMILES | mHTT-CaM PPI inh | Pf apPOL block
COC(=O)c1cnc2nc(C)ccc2c1Nc1cccc(Cl)c1 | 11 | -5
O=C(C1Cc2cc(C(F)(F)F)ccc2N2CCSCC12)N1CCOCC1 (stereo not given) | 83* | -5
O=C(Nc1ccc(F)c(Cl)c1)N1CCC(n2c(-c3ccco3)nc3cccnc32)C1 (stereo not given) | -3 | 1
CCc1ccc(NC(=O)C2c3ccccc3C(=O)N(CCOC)C2c2ccc(F)cc2)cc1 (stereo not given) | 2 | -1
O=C(c1csc(-c2ccc(N3CCCC3)nc2)n1)N1CCCCCC1 | -6 | 1
COc1cccc(NC(=O)CSc2nc3ccc(OC)cc3[nH]2)c1 | 1 | -7
COc1ccc(C(=O)NCc2cccnc2)cc1[N+](=O)[O-] | -3 | 1
COc1ccc(/C=C2/SC(=Nc3ccccc3Cl)NC2=O)c(OC)c1 | 46 | 0
O=S(=O)(c1ccc(F)cc1)N1CCN(c2ncnc3sc4c(c23)CCCC4)CC1 | -3 | -7
CC1=NN(c2ccccc2)C(=O)/C1=C/c1cccnc1 | 4 | -3
Cc1ccc2nc(-c3ccc(N=Cc4ccccc4O)cc3)sc2c1 | / | -1
COc1ccc(C2N(c3ccc(Cl)cc3)C(=O)C3CCCN32)cc1 (stereo not given) | -6 | -3
O=[N+]([O-])c1ccccc1C1Oc2ccccc2C2CC(c3cccs3)=NN21 (stereo not given) | 20 | -7
O=C1c2cccnc2C(=O)N1c1ccc(Oc2ccc(N3C(=O)c4cccnc4C3=O)cc2)cc1 | 99* | -3
O=C(c1cc2ccccc2[nH]1)N1CCN(Cc2csc(-c3ccccc3)n2)CC1 | 66* | -10
Oc1c(Cl)cc(Cl)cc1C=Nc1c(-c2ccco2)nc2ccccn12 | 64* | -2
COc1ccc(CNC(=O)c2cc(-c3cccnc3)nc3ccccc23)cc1 | 70* | -7
Cc1ccccc1COCc1nn(C)c2c1CN(C(=O)c1ccc3c(c1)OCO3)CC2 | 14 | -7
COc1cc(C2C3=C(CCCC3=O)Nc3ccc4ncccc4c32)ccc1OCc1ccccc1 (stereo not given) | 100* | -1
O=C(c1ccccc1)N1CCC(c2nc(-c3ccccc3)n[nH]2)CC1 | -4 | -4
O=C(NC(Nc1cccc(Cl)c1)C(=O)c1ccccc1)c1cccs1 (stereo not given) | 67* | 27
CC(=O)Nc1nc(C)c(-c2csc(Nc3ccc(N(C)C)cc3)n2)s1 | 96* | -4
CN(C)/C=C1\C(=N)N(C)C(=O)N(C)C1=O | -7 | /
O=C1Nc2ccc(Br)cc2/C1=C/c1ccc(Cl)cc1Cl | 52* | -6
CN(C)S(=O)(=O)c1ccc(C(=O)Nc2nc(-c3ccc4c(c3)OCO4)cs2)cc1 | -2 | 4
SMILES | mHTT-CaM PPI inh | Pf apPOL block
O=C(CC1CCN(C(=O)c2ccccc2Cl)CC1)NCc1ccccc1F | -7 | 0
c1cncc(C2Oc3ccccc3C3CC(c4cccs4)=NN32)c1 (stereo not given) | 25 | -37
CC1CCc2cc(F)cc3c(O)c(C(=O)NCCCN4CCOCC4)c(=O)n1c23 (stereo not given) | 27 | -80
CC(C)CNC(=O)c1ccc(CN2C(=O)CSc3ccccc32)cc1 | -5 | -1
COc1cc(OC)c(C2N(c3ccc(Cl)cc3)C(=O)C3CCCN32)cc1OC (stereo not given) | 67* | 0
CC(=O)N1CCc2[nH]c3ccc(C(=O)N4CCN(C(C)C)CC4)cc3c2C1 | 14 | -3
Cn1nc(C(=O)NCc2ccc(F)cc2)c2c1CCN(C(=O)c1ccccc1Cl)C2 | 55* | -7
COc1ccc(C(=O)/C=C2/NC(=O)CS2)cc1 | -7 | 77*
Cn1c(SCc2ccccc2)nnc1-c1cccc(NC(=O)c2ccccc2F)c1 | 13 | -1
COc1ccc(-c2ccccc2)cc1NCc1ccc(OC)c(OC)c1 | 73* | -6
Cc1ccc(-c2nc(C=Nc3ccccn3)c(O)o2)cc1 | 9 | -2
O=C(CC(c1ccccc1)c1ccccc1)N1CCN(c2cccc(Cl)c2)CC1 | 84* | -3
COc1ccc(C2=N/C(=C\c3ccccc3[N+](=O)[O-])C(=O)O2)c(Cl)c1 | 1 | 77*
COc1ccc(OC)c(NC(=O)c2cc(-c3ccccc3)nc3ccccc23)c1 | 3 | 5
COc1cccc(CNc2ccc3c(c2)ncn3C)c1O | 10 | -7
CN(C)CCNC(=O)c1cn2cc(-c3ccc(F)c(Cl)c3)ccc2n1 | 93* | 11
Cc1ccnc(NC(=O)Cn2cccc2-c2nc(-c3ccccc3)cs2)c1 | 54* | -1
COc1ccc(-c2cc(C(F)(F)F)n3nc(C(=O)NC(C)C)c(Cl)c3n2)cc1OC | -2 | 2
COc1cc(C2Nc3c(Cl)cccc3C3C=CCC32)cc(OC)c1OC (stereo not given) | 70* | -4
O=[N+]([O-])c1cc(C(F)(F)F)cc([N+](=O)[O-])c1N1CCCCC1 | 24 | -2
COc1ccc(-c2cc([C@H]3[C@@H]4C=CCC[C@@]4(C)C(=O)N3Cc3ccccc3)ccc2F)cc1OC | 47 | -3
COc1cc(OC)cc(-n2nc(C(=O)N3CCCCC3C)c3ccccc3c2=O)c1 (stereo not given) | 9 | -7
COc1ccc(-c2ccc3c(N)c(C(=O)Nc4ccc(F)cc4)sc3n2)cc1OC | 36 | -7
